Compound activity as filed in PubChem BioAssay.
sPLA2-III inh = human group III sPLA2 inhibitors, primary screen, biochemical, QFRET, BODIPY PC-A2 liposome substrate; AID 743126, 2013; hit rate 0.56% among 370,000; QFRET BODIPY PC-A2 liposome hydrolysis, fluorescence; inhibition, % at 12.2 µM;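 active means inhibition above mean plus 3 SD of compounds lying within the high and low control bounds, cut at about 19% in these data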;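 further: 0% = median of test compound wells and 100% = no enzyme DMSO wells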
CR mimetic SO = reduction of superoxide in aged yeast, primary screen, HTS | S. cerevisiae aged cells, superoxide DHE fluorescence; hits give low values | superoxide response (% of plate mean), % at 10 µM | hit rate 0.18% among 330,000 | AID 2690, 2010;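 active means superoxide response under a set limit, about three screen SD below normal, cut at about 65% in these data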;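 further: yeast aged for seven days with compound at 30 °C before DHE staining; 100% = average MFI of all compound-treated wells on the plate with controls excluded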
HIF activator = HIF pathway transcriptional activators, primary screen, cell-based, U2OS HRE-luciferase, luminescence. U2OS HRE-luciferase reporter; normalized: DMSO 0%, desferrioxamine 100%. activation, % at 7.5 µM (by protocol). hit rate 0.32% among 300,000;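 active means mean activation of at least 10% of the iron chelator positive control signal, with at least half of replicates also reaching 10%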
PLC-gamma1 inh = PLC-gamma1 enzyme inhibitors, primary screen, biochemical, fluorescence, purified enzyme; 1-phosphatidylinositol 4,5-bisphosphate phosphodiesterase gamma-1 (Homo sapiens), P19174; inhibition, % at 12.2 µM; AID 720700, 2013; fluorogenic substrate; hit rate 0.84% among 370,000; in the data active means inhibition above about 9.5%
PLC-beta3 inh = human PLC-beta3 inhibitors, primary screen, biochemical, fluorescence | Purified PLC-beta3, fluorogenic substrate | 1-phosphatidylinositol 4,5-bisphosphate phosphodiesterase beta-3 (Homo sapiens), Q01970 | inhibition, % at 12.2 µM | hit rate 0.18% among 370,000; in the data active means inhibition above about 11%;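 further: 0% = median of compound wells on plate and 100% = full blocker control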
AHR act = AHR activators, primary screen, cell-based, luminescence, luciferase reporter, human; Aryl hydrocarbon receptor (Homo sapiens), P35869; AHR-responsive luciferase reporter cells; activation, % at 5 µM; hit rate 2.5% among 320,000; in the data active means activation above about 47%;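 further: 0% = vehicle wells and 100% = reference agonist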
Target sequence (P35869 whole entry, looked up): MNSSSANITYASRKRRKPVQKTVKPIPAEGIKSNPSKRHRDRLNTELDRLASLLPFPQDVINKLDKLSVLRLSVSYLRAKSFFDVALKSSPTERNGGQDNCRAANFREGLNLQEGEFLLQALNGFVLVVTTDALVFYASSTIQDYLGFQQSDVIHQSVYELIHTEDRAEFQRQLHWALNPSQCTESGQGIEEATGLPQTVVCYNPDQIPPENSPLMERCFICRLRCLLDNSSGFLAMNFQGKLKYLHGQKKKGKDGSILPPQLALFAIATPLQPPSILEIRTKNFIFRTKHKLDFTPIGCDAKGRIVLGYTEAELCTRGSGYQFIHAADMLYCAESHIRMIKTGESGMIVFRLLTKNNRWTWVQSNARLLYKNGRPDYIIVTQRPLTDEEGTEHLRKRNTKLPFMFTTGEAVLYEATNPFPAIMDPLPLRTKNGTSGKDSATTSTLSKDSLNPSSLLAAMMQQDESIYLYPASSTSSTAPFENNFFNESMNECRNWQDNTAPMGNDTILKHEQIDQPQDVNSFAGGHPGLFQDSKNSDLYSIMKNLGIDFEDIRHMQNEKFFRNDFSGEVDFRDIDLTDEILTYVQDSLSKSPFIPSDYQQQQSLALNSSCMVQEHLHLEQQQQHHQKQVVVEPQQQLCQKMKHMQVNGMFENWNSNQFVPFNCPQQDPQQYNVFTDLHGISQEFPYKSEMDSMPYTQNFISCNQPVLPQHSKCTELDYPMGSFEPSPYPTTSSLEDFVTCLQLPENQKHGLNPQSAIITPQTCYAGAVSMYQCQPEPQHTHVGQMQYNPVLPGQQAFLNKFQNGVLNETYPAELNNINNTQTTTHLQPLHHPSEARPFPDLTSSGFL
Numbers without * were called inactive; i = inactive; . = no result shown. Sampled rows, rich in hits. Any-hit rate of the full collection: about 3.9%.

SMILES	sPLA2-III inh	CR mimetic SO	HIF activator	PLC-gamma1 inh	PLC-beta3 inh	AHR act
COc1ccc2[nH]c3c(NCc4ccco4)ncnc3c2c1	.	81	7	.	.	71*
COc1ccc(NC(=O)c2cnn(-c3ccccc3)c2C)cc1	6	110	2	1	-3	-10
CCOc1ccc(NC(=O)Nc2cc(-c3ccccc3)sc2C(=O)OC)cc1	1	98	0	1	-1	47*
S=c1nc(-c2ccccc2)[nH]c2ccc(Br)cc12	1	99	1	2	-5	53*
O=C(COc1cccc(F)c1)Nc1nc(-c2ccncc2)cs1	-1	97	.	-21	-31	10
COc1ccc(CN=Cc2[nH]c3ccc(Br)c(Cl)c3c2O)cc1	4	95	0	-4	-1	57*
O=C(CCl)Nc1c(C(=O)Nc2ccc3c(c2)OCCO3)oc2ccccc12	0	94	2	-29	-40	23
CC(C)CN1C(=O)[C@]2(CC(=O)N(C)C2c2ccccc2)c2cc(-n3cc(C4=CCCCC4)nn3)ccc21 (stereo not given in full)	-12	.	.	-2	0	.
O=C(CCc1nc2ccccc2c(=O)[nH]1)NNC(=O)c1ccc(F)cc1	6	103	.	1	-5	1
CC(=O)/C(N=Nc1cc(C)ccc1O)=C(\C)O	-1	103	0	1	0	56*
O=C(NC(=S)Nc1ccccc1N1CCCC1)c1ccc(F)cc1	7	103	0	-36	-40	71*
CCOc1ccccc1NC(=O)NC(=O)N(C)S(=O)(=O)c1ccc(C)cc1	-6	110	0	0	-2	64*
COc1cccc(N(C(C)=O)c2nc(C)cc(C)c2C#N)c1	7	101	0	0	3	9
CN(CC(=O)Nc1ccc(F)c(F)c1F)C(=O)C1CCCCC1	13	83	.	8	-4	-1
O=C(Cc1nc(=O)c2ccccc2s1)Nc1ccccc1	-3	81	1	-5	-9	50*
Cc1nc(SCC(=O)N2CCOCC2)c2c(=O)n(C)c(=O)n(CC(C)C)c2n1	2	123	.	0	0	0
O=C(Nc1ccc(F)cc1)C(Sc1nc2ccccc2[nH]1)c1ccccc1 (stereo not given)	-47	100	0	4	3	69*
CN(C)S(=O)(=O)Oc1ccsc1C(=O)Nc1ccccc1Cl	-10	103	0	1	-1	6
Cc1cccc(Cn2cc(COC(=O)N(C)Cc3ccccc3)nn2)c1	4	.	.	-2	-5	.
COc1cccc(C(=O)Nc2cc3c(cc2N2CCCC2)n(C)c(=O)n3C)c1	2	81	-1	-64	-96	13
Cc1ccc([N+](=O)[O-])cc1NC(=S)NCCc1ccccc1	2	103	0	-3	-10	52*
CCCCN1CCS(=O)(=O)N(Cc2cn(Cc3ccc(C)cc3)nn2)C(C(=O)OC)C1 (stereo not given)	0	.	.	3	0	.
COC(=O)C1=C(C)N(Cc2ccc(OC)cc2)C(=O)C1	-26	102	223*	2	-99	-2
COc1ccc2oc(C(=O)Nc3ccccn3)c(C)c2c1	-8	94	0	-20	-34	72*
O=C(Nc1nc(-c2ccc(Cl)s2)cs1)c1cccs1	-4	100	2	-56	-69	71*
SMILES	sPLA2-III inh	CR mimetic SO	HIF activator	PLC-gamma1 inh	PLC-beta3 inh	AHR act
COc1ccc(Nc2ncnc3ccc(C)cc23)cc1	4	92	0	-5	-12	55*
O=C(Nc1nc(Cc2ccccc2)c(Cc2ccccc2)n1Cc1ccccc1)c1ccccc1	6	.	.	-12	-16	.
CN(C(=O)Nc1ccccc1)C1CCCc2ccccc21 (stereo not given)	3	81	1	1	0	8
COc1cccc(OC)c1C(=O)Nc1ccccc1N1CCCC1	5	91	-11	-2	-10	13
COc1ccc(/C=N/Nc2nc(C)cc(-c3ccccc3)n2)cc1OC	8	100	0	-29	-44	52*
Clc1cccc(Cl)c1COc1ccccc1CNn1cnnc1	0	98	0	1	-3	59*
CC(C)C[C@H](NC(=O)C1CC(=O)N(c2ccc(F)cc2)C1)C(=O)N1CCCCC1 (stereo not given in full)	1	91	0	2	-5	-1
CCN(CCCNC(=O)CCc1nc(-c2ccc(OC)cc2)no1)c1cccc(C)c1	-13	100	143*	2	1	0
COc1cccc(NC(=O)Nc2ccc3nc(C)c(C)nc3c2)c1	-6	88	-4	-111	-142	-5
CCn1c(-c2cccnc2Cl)nc2cc(Cl)c(Cl)cc21	-4	84	1	-13	-20	52*
Nc1ccc(-c2nc3c(Cl)c(N)ccc3[nH]2)cc1	8	118	1	i	i	60*
Cc1cc(NC(=O)CSc2nc3c([nH]c4ccccc43)c(=O)n2-c2cccc(C(F)(F)F)c2)no1	.	.	0	.	.	.
Nc1ccccc1-c1nnc(-c2ccc(-c3ccccc3)cc2)o1	3	110	3	-106	-150	76*
O=C(COC(=O)c1ccc(Cl)c([N+](=O)[O-])c1)Nc1ccccc1OC(F)F	-4	122	0	0	-2	55*
O=C(Cn1nc(C(F)(F)F)c2c1CCCC2)Nc1ccc2c(c1)OCO2	-9	98	0	1	-2	50*
Cc1[nH]n(C(N)=S)c(=O)c1N=Nc1ccc(S(=O)(=O)N2CCCC2)cc1	-3	179	-21	4	4	2
CC1=CCC(/C=N\Nc2nnc3c(n2)[nH]c2ccccc23)CC1 (stereo not given)	.	102	3	.	.	55*
CCOc1ccc(NC(=O)CC2CC(C)(C)OC2=O)cc1 (stereo not given)	0	98	-2	0	1	9
Fc1ccc(Cn2ccc3ccc(-c4ccc5ccn(Cc6ccc(F)cc6F)c5c4)cc32)c(F)c1	7	.	.	-81	-119	.
Cc1ccc2nc(/C(C#N)=C/c3cn[nH]c3-c3ccc(F)cc3)[nH]c2c1	-25	106	5	-106	-132	76*
CCOc1ccc(C(=O)Oc2cc(C)[nH]c(=O)c2[N+](=O)[O-])cc1	12	98	0	4	3	-4
CC1CN(c2ccnc3cc(Cl)ccc23)CCN1C(=O)c1ccc(Cl)cc1 (stereo not given)	-16	.	.	-9	-16	.
